# ± gives the standard deviation.
# Tested on: MILI (PIWIL2) piRISC loaded with L1MC piRNA (26 nt)
# Assay: pre-steady-state target cleavage rate (min^-1); guide: L1MC piRNA 5'p-UAACUAAAUACUAUGCAAGCUGUAGG; MIWI and MILI are mouse PIWI proteins and EfPiwi is from a freshwater sponge; tags in brackets are library labels; higher = faster piRNA-guided slicing of the target
# Settings: auxiliary factor: 500 nM mouse GTSF1
# Method in brief: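 The pre-steady-state cleavage rate came from a burst-and-steady-state fit to pooled data from three Cleave-'n-Seq trials, in which uncleaved targets were sequenced and normalised to depth and to weakly complementary targets. Each reaction held 0.1 nM transcribed, DNA-blocked target RNA library and 1 nM active affinity-purified piRISC carrying one synthetic guide, with or without 500 nM GTSF1 partner protein, in HEPES–potassium acetate buffer at 33 °C for 0–8 or 0–960 min. k3 was capped at 0.0001 min^-1.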
row,Sequence,pre-steady-state target cleavage rate
1,UCCUGCUACAGGUUGCAUAGUAUUUAGUAA,0.223 ± 0.024
2,UCCUGCUACAGCUUGCAUAGUACUUAGUUA,0.233 ± 0.026
3,UCCUGGUACAGCUUGCAUAGUAUUUAGAUA,0.149 ± 0.033
4,UCCUGGAUGUCGUUCGCAUAGUAUUUAGUUA,0.101 ± 0.013
5,UCCUGGAUGUCCUUGCAUAGUAUUUAAGUUA,0.173 ± 0.023
6,UCCUGGAACAGCUUGCAUAGUAUUAGUUA,0.199 ± 0.016
7,UCCUGGAUCAGCUUGCAUAGUAAUAAGUUA,0.189 ± 0.019
8,UCCUGGAUGUCCGUGCAUAGUAUUUAGUUA,0.0403 ± 0.011
9,UCCUGGAUGUCCUUGCAUAGUCUUUAGUUA,0.0269 ± 0.0075
10,UCCUGCUACAGCUUGCAUAGUAUUUUAGUUA,0.283 ± 0.023
11,UCCUGGUACAGCUUGCCUAGUAUUUAGUUA,0.213 ± 0.019
12,UCCUGGUACAGCUUGCAUCGUAUUUAGUUA,0.0739 ± 0.014
13,UCCUGGAACACUUGCAUAGUAUUUAGUUA,0.194 ± 0.017
14,UCCUGGUACAGCUGCAUAGUAUUUAGUUA,0.23 ± 0.016
15,UCCUCGUACAGCUUGCAUAGUAUUAAGUUA,0.214 ± 0.022
16,UCCUGGAACUCCUUGCAUAGUAUUUAGUUA,0.238 ± 0.02
17,UCCUCCUACAGCUUGCAUAGUAUAAAGUUA,0.137 ± 0.023
18,UCCUGGAUGUGCUCUGCAUAGUAUUUAGUUA,0.137 ± 0.015
19,UCCUGGAUCAGCUUGCAUAAUAUUUAGUUA,0.253 ± 0.031
20,UCCUCCUACACGCUUGCAUAGUAUUUAGUUA,0.207 ± 0.013
21,UCCUCCAACAGCUUGCAUUGUAUUUAGUUA,0.257 ± 0.018
22,UCCUGGAUGUGCCUUGCAUAGUAUUUAGUUA,0.111 ± 0.022
23,UCCUGGAUGUCCUUGCACAGUAUUUAGUUA,0.145 ± 0.028
24,UCCUGGUACAGCUUGACAUAGUAUUUAGUUA,0.231 ± 0.025

# From the supplement of paper PMC10338343
